HCMV antiviral = inhibitors of human cytomegalovirus | activity change, negative = inhibition, % at 57.5 µM | AID 1259415 | actives 4.5% (n = 410,000) | HFF cells, HCMV-luciferase reporter, 72 h; hits give low values; in the data active means activity change below about -60%; inconclusive means no clear call, values can overlap the other calls; inactive means above about -39%
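Screen run at 2 compound doses on HFFs infected with reporter HCMV, MOI 1 PFU/cell. Luciferase activity from cell lysates at 72 h post infection gave inhibition relative to buffer-only and Salinomycin wells.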
TbPYK inhibitor = inhibitors of Trypanosoma brucei pyruvate kinase. TbPYK enzyme, Kinase-Glo Plus ATP luminescence, 45 min. Potency, µM (highest dose often 76.8 µM), actives largely listed as inhibitors. actives 0.12% (n = 410,000); further: nearly all actives have a fitted effect of over 50% in size
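In this concentration-response screen, enzyme-free wells defined baseline while DMSO plates tracked drift. Each reaction combined TbPYK, substrate, compound and 130 uM ADP for 45 min at room temperature. Kinase-Glo Plus luminescence gave the signal.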
FMDV antiviral = foot and mouth disease virus antiviral activity; FMDV antiviral cell-based qHTS; Potency, µM (doses to about 57.9 µM), most hits filed as inhibitors; actives 1.2% (n = 410,000); calls by dose curve; tested in HEK293T cells; further: read-out not given here; nearly all actives have a fitted effect of over 45% in size
RE007 growth inh = less growth of the S. pombe RE007 Vpr strain; S. pombe RE007 Vpr strain, BacTiter-Glo ATP luminescence, 24 h; Potency, µM (series often up to 92.2 µM), most hits filed as inhibitors; actives 0.21% (n = 360,000); AID 651644; active means well fitted falling curve with a large enough effect; inconclusive means small, poorly fitted or top-dose-only effect; inactive means no such curve, though single readings can be large or run the other way; further: nearly all actives have a fitted effect of over 50% in size
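Fission yeast strain RE007, carrying one chromosomally integrated HIV-1 vpr copy, was seeded at OD 0.01 in PMG+AL medium with 23 nL pinned compound. After 24 h at 30 °C and 99% humidity, viability was read by BacTiter-Glo luminescence.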
Sm TGR block = inhibitors of Schistosoma mansoni thioredoxin glutathione reductase. Q962Y6. purified TGR, DTNB reduction, TNB absorbance 405 nm. Potency, µM (highest dose often 114 µM), hits mostly inhibitors. actives 3% (n = 360,000); further: nearly all actives have a fitted effect of over 60% in size
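Kinetic colorimetric format: TGR-catalysed, NADPH-driven DTNB reduction monitored via TNB absorbance. Enzyme dispensed at 20 nM; compound exposure 15 min at room temperature before reaction start.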
FBPA Giardia inh = inhibitors of Giardia lamblia fructose-1,6-bisphosphate aldolase | A8B2U2 | purified Giardia FBPA | Potency, µM (top dose mostly 59.6 µM), hits mostly inhibitors | actives 0.71% (n = 290,000) | AID 2451; further: nearly all actives have a fitted effect of over 55% in size
Target sequence (A8B2U2 whole entry, looked up): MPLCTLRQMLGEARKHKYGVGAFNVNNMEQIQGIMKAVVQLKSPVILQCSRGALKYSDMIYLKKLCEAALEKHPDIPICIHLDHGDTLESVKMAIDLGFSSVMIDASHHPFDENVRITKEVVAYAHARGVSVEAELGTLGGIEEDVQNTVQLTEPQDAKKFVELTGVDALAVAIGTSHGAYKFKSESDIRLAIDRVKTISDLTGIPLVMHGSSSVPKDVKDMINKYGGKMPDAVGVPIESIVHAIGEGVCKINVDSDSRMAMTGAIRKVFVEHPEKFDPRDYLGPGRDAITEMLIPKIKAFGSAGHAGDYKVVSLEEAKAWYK
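40 nM FBPA preincubated 10 min at RT with compound (up to 57.5 uM final), then substrate plus GAPDH/TPI/NAD/arsenate coupling and diaphorase/resazurin added. Fluorescence read after 20 min at RT, 525/598 nm.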
Each line names hits and unclear results; the compound was inactive in the other large screens; ! = not active in a repeat. Only some compounds are listed: those with a hit (about 7.7% of all), similar ones and a draw of the others. Unless noted, the call rests on the fitted dose curve; in most records, active means well fitted curve in the direction sought with a large enough effect; inconclusive means small, poorly fitted or top-dose-only effect, or another doubt; inactive means no such curve, though single readings can be large; an effect the other way counts as inactive or inconclusive.

N#Cc1ccc2c(c1)C[C@]1(CCCCN3C(=O)c4ccccc4C3=O)Oc3cc(-c4ccccc4)oc(=O)c3[C@H]2O1	none (no result: HCMV antiviral, TbPYK inhibitor, FMDV antiviral, RE007 growth inh)
CN(CC(=O)NCc1ccco1)S(=O)(=O)c1ccc2c(c1)n(C)c(=O)c(=O)n2C	Sm TGR block 40µM
Cc1cccc(-c2noc(-c3ccc(NC4CCCC4)c([N+](=O)[O-])c3)n2)c1	none (no result: RE007 growth inh, FBPA Giardia inh)
COc1cc(SC)ccc1C(=O)Nc1ccon1	HCMV antiviral -107.5
CCCCN(C(=O)c1cccc2c(=O)c(C)c(-c3ccccc3)oc12)c1ccccc1	HCMV antiviral -63, FMDV antiviral inconclusive
CC(=O)N1CCc2cc(S(=O)(=O)NC3CCCc4ccccc43)ccc21 (stereo not given)	HCMV antiviral -63.7, FMDV antiviral inconclusive
O=C(NCC1CCCO1)c1c[nH]c2ccc(S(=O)(=O)Nc3ccc(F)cc3F)cc2c1=O (stereo not given)	none (no result: RE007 growth inh, FBPA Giardia inh)
C=CCn1c(=NC(=O)C2COc3ccccc3O2)sc2cc(S(N)(=O)=O)ccc21 (stereo not given)	FMDV antiviral 32µM
COC(=O)n1c(=O)oc2ccccc21	none
COC(=O)CSc1[nH]c2ccc(Br)cc2c1[N+](=O)[O-]	Sm TGR block 2.5µM
Cc1ccccc1CS(=O)(=O)c1cn(CC(=O)N2CCC(C)CC2)c2ccccc12	FMDV antiviral inconclusive
Fc1ccc(CSc2nc3ccccc3[nH]2)c2ccccc12	RE007 growth inh 13µM
COc1ccc(C2=Nc3ccccc3N(C(=O)c3ccc4ncccc4c3)C2C(=O)NC2CCCC2)cc1 (stereo not given)	HCMV antiviral -78 (no result: TbPYK inhibitor, Sm TGR block, FBPA Giardia inh)
CCOC(=O)N1CCN(C(=O)CCCCCn2c(=S)[nH]c3ccsc3c2=O)CC1	FBPA Giardia inh inconclusive
O=C(N/N=C\c1ccccc1O)c1ccccc1O	none (no result: HCMV antiviral, TbPYK inhibitor, RE007 growth inh, Sm TGR block)
O=C(CCc1ccccc1)N/N=C/c1cc(Br)ccc1O	HCMV antiviral -76
O=C(Nc1ccc(F)cc1F)N1CCCN(c2ccc(C(F)(F)F)cn2)CC1	FMDV antiviral inconclusive
O=C(/C=C/c1ccc(O)c(O)c1)O[C@@H]1C[C@](O)(C(=O)O)C[C@@H](O)[C@H]1O	HCMV antiviral -60.2! (no result: FBPA Giardia inh)
COc1ccc(CCN2CCC(CNC(=O)c3cnn(-c4cccc(Cl)c4)c3C3CCN(C(=O)OC(C)(C)C)CC3)CC2)cc1	HCMV antiviral -101 (no result: RE007 growth inh, FBPA Giardia inh)
CCCOc1ccccc1Cn1c(=O)sc2ccccc21	none (no result: RE007 growth inh, FBPA Giardia inh)
CCOC(=O)C(NS(=O)(=O)c1ccccc1)(C(F)(F)F)P(=O)(OCC(C)C)OCC(C)C (stereo not given)	Sm TGR block 18µM
CCc1nc2oc3cc(OC)ccc3c(=O)c2c(=O)n1Cc1ccco1	Sm TGR block 28µM
O=C(CCl)N1N=C(c2cccs2)CC1c1ccco1 (stereo not given)	HCMV antiviral -97, FMDV antiviral 16µM, Sm TGR block 2.5µM
COc1ccc(NC(=O)N2c3ccc(OC)cc3[C@@H](NS(C)(=O)=O)[C@H](C)[C@H]2c2ccccc2)cc1	none (no result: TbPYK inhibitor, FMDV antiviral, RE007 growth inh, Sm TGR block, FBPA Giardia inh)
CCCCCC(O)(c1ccccc1)C(CN1CCOCC1)c1ccccc1 (stereo not given)	HCMV antiviral -60.3, FMDV antiviral inconclusive
COc1ccc(NS(=O)(=O)c2cc(NC(=O)C(CC(C)C)NC(N)=O)ccc2N2CCOCC2)cc1 (stereo not given)	HCMV antiviral -68 (no result: Sm TGR block, FBPA Giardia inh)
CCOc1ccc(NC(=O)Cn2c(=O)n(Cc3ccco3)c(=O)c3ccc(C(=O)NC4CCCC4)cc32)cc1	none (no result: RE007 growth inh, FBPA Giardia inh)
CCC(C)NC(=O)c1ccc2c(c1)N(Cc1cccc(Cl)c1)C(=O)c1ccccc1S2=O (stereo not given)	none (no result: RE007 growth inh, FBPA Giardia inh)
N[C@@H](C(=O)N[C@@H]1C(=O)N2C(C(=O)O)=C(Cl)CS[C@H]12)c1ccccc1	FBPA Giardia inh 20µM!
O=C(CCNC(=O)c1ccc([N+](=O)[O-])cc1)NCc1ccco1	HCMV antiviral -72.0 (no result: FBPA Giardia inh)
CCC(C(=O)NCCc1ccc(C)cc1)n1nc(C)c2c(C)n(-c3ccccc3)nc2c1=O (stereo not given)	HCMV antiviral inconclusive
COc1cc2c(cc1OC)CN(c1ccc(-c3ccccc3OC)nn1)CC2	FMDV antiviral 35.5µM, RE007 growth inh inconclusive (no result: HCMV antiviral)
CC(=O)N1CCCc2cc(S(=O)(=O)N3CCCC(C(=O)N4CCN(c5ccccc5F)CC4)C3)ccc21 (stereo not given)	HCMV antiviral inconclusive, FMDV antiviral 16µM (no result: RE007 growth inh, FBPA Giardia inh)
